# ± gives the standard deviation of the averaged measurements.
# System: E. coli BW25113 marRABp lux reporter
# Experiment: promoter activity interaction Z-score (Lux/OD deviation from empty-vector control); higher = stronger promoter induction by the compound
# Method: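 E. coli BW25113 (wild type or ΔmarA/ΔsoxS/Δrob) carrying pTU175 luxCDABE promoter reporters was grown in LB in 384-well plates at 37°C with each of 94 compounds at 4 two-fold concentrations, in biological duplicates. Luminescence and OD600 were read every 30 min for 12 h and integrated as AUC over 8 h (0-8 h WT, 1-9 h mutants). Lux AUC was divided by OD AUC; the interaction score is the residual of a Huber robust fit of each promoter against the empty-vector control, then Z-transformed per promoter.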
SMILES,"promoter activity interaction Z-score (0.048 µg/ml, genetic background: wild type)","promoter activity interaction Z-score (0.048 µg/ml, genetic background: ΔmarA)","promoter activity interaction Z-score (0.048 µg/ml, genetic background: Δrob)","promoter activity interaction Z-score (0.048 µg/ml, genetic background: ΔsoxS)","promoter activity interaction Z-score (0.1 µg/ml, genetic background: wild type)","promoter activity interaction Z-score (0.1 µg/ml, genetic background: ΔmarA)","promoter activity interaction Z-score (0.1 µg/ml, genetic background: Δrob)","promoter activity interaction Z-score (0.1 µg/ml, genetic background: ΔsoxS)","promoter activity interaction Z-score (0.19 µg/ml, genetic background: wild type)","promoter activity interaction Z-score (0.19 µg/ml, genetic background: ΔmarA)","promoter activity interaction Z-score (0.19 µg/ml, genetic background: Δrob)","promoter activity interaction Z-score (0.19 µg/ml, genetic background: ΔsoxS)","promoter activity interaction Z-score (0.38 µg/ml, genetic background: wild type)","promoter activity interaction Z-score (0.38 µg/ml, genetic background: ΔsoxS)","promoter activity interaction Z-score (0.62 µg/ml, genetic background: wild type)","promoter activity interaction Z-score (0.62 µg/ml, genetic background: ΔmarA)","promoter activity interaction Z-score (0.62 µg/ml, genetic background: Δrob)","promoter activity interaction Z-score (0.62 µg/ml, genetic background: ΔsoxS)","promoter activity interaction Z-score (1.2 µg/ml, genetic background: wild type)","promoter activity interaction Z-score (1.2 µg/ml, genetic background: ΔmarA)","promoter activity interaction Z-score (1.2 µg/ml, genetic background: Δrob)","promoter activity interaction Z-score (1.2 µg/ml, genetic background: ΔsoxS)","promoter activity interaction Z-score (2.5 µg/ml, genetic background: wild type)","promoter activity interaction Z-score (2.5 µg/ml, genetic background: ΔmarA)","promoter activity interaction Z-score (2.5 µg/ml, genetic background: Δrob)","promoter activity interaction Z-score (2.5 µg/ml, genetic background: ΔsoxS)","promoter activity interaction Z-score (5 µg/ml, genetic background: wild type)","promoter activity interaction Z-score (5 µg/ml, genetic background: ΔmarA)","promoter activity interaction Z-score (5 µg/ml, genetic background: Δrob)","promoter activity interaction Z-score (5 µg/ml, genetic background: ΔsoxS)"
CCC(C)CCCC(=O)N[C@@H](CCN)C(=O)N[C@H](C(=O)N[C@@H](CCN)C(=O)N[C@H]1CCNC(=O)[C@H]([C@@H](C)O)NC(=O)[C@H](CCN)NC(=O)[C@H](CCN)NC(=O)[C@H](CC(C)C)NC(=O)[C@@H](CC(C)C)NC(=O)[C@H](CCN)NC1=O)[C@@H](C)O (stereo not given in full) [Colistin],-0.253 ± 0.2,-0.196 ± 0.055,0.00109 ± 0.051,0.178 ± 0.25,-0.233 ± 0.24,-0.108 ± 0.097,-0.0851 ± 0.097,0.0244 ± 0.049,-0.154 ± 0.21,-0.0032 ± 0.049,0.0892 ± 0.15,0.023 ± 0.025,1.21 ± 0.13,1.22,,,,,,,,,,,,,,,,
CN[C@@H]1[C@H](O)[C@H](NC)[C@H]2O[C@@]3(O)C(=O)C[C@@H](C)O[C@H]3O[C@@H]2[C@H]1O [Spectinomycin],,,,,,,,,,,,,,,0.174 ± 0.026,0.168 ± 0.75,0.332 ± 0.41,-0.125 ± 0.11,0.433 ± 0.052,0.324 ± 0.39,0.402 ± 0.72,0.018 ± 0.043,0.0652 ± 0.25,-0.102 ± 0.25,-0.0628 ± 0.069,-0.128 ± 0.04,0.205 ± 0.44,0.687 ± 1.1,0.305 ± 0.34,0.00851 ± 0.23

# Reference: the supplement of paper PMC12282887
